Conditions in all cases: concentration: 1 μM, replicates: in singlicate; n = 1
For assay [1], the system named is TAOK3.
The test system of assay [2] is TBK1.
For assay [3], the system named is TEC.
For assay [4], the system named is TESK1.
Assay [5] relates to TGFBR1.
Assay [6] concerns TGFBR2.
For assay [7], the system named is TIE1.
The subject of assay [8] is T1, TIE2.
T1 construct: gene TEK

Assay [9] relates to TLK1.
Assay [10] has as its system TLK2.
In assay [11] the test system is TNIK.
For assay [12], the system named is TNK1.
Assay [13] has as its system TNK2.
For assay [14], the system named is TNNI3K.
The subject of assay [15] is T2, TRKA.
T2 construct: gene NTRK1

Assay [16] relates to TRKB.
Assay [17] concerns T3, TRKC.
T3 construct: gene NTRK3

Assay [18] has as its system TRPM6.
Assay [19] concerns TSSK1B.
Assay [20] deals with TSSK3.
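Further: KINOMEscan kinase panel screen.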

In the case of `COC(=O)c1c(-c2ccccc2)c2cc(C(=O)O)ccc2c(=O)n1Cc1ccccc1`, the “%Inh” value in assay [1] amounted to 0%; in assay [2], 6%; in assay [3], 0%; in assay [4] it was 0%; in [5], 21%; in assay [6], 8%. Further, the “%Inh” value in assay [7] turned out to be 0%; in assay [8], 18%; in assay [9] it was 10%; in assay [10], 0%; in assay [11], 0%; in [12] it was 0%. Further, the “%Inh” value is 0% in assay [13]; 0% in assay [14]; 0% in assay [15]; 0% in [16]; 11% in [17]; 0% in [18]. The “%Inh” value in [19] and in [20] was 0% in each case.
With `O=S(=O)(c1ccc(-c2ccnc3[nH]ccc23)cc1)N1CCCC1` [GSK846226], the “%Inh” value in assay [1] was 0%; in assay [2], 33%; in assay [3], 4%; in assay [4], 9%; in [5] it was 0%; in [6] it was 0%. For the same molecule, the “%Inh” value in [7] is 0%; in assay [8], 0%; in [9] it was 24%; in [10] it was 19%; in assay [11], 0%; in [12] it was 0%. Further, the “%Inh” value in assay [13] stood at 9%; in assay [14], 3%; in assay [15], 69%; in [16], 0%; in [17] it was 0%; in [18], 26%. Moreover, the “%Inh” value is on record as 10% in [19] and 18% in [20].
Regarding `O=C(Nc1ccc2c(c1)OCO2)NC1CCN(c2ccnc(Nc3ccc(F)cc3)n2)C1` (stereo not shown) [GSK1379724], the “%Inh” value in assay [1] is on record as 0%; in assay [2], 0%; in assay [3], 7%; in [4], 32%; in [5], 28%; in assay [6] it was 0%. The “%Inh” value is on record as 0% in assay [7]; 0% in assay [8]; 0% in assay [9]; 0% in [10]; 0% in [11]; 16% in assay [12]. The “%Inh” value in assay [13] amounted to 10%; in [14] it was 0%; in assay [15], 0%; in assay [16] it was 19%; in assay [17], 57%; in assay [18], 8%. Besides, the “%Inh” value in [19] stood at 0%; in assay [20], 18%.
Consider `CS(=O)(=O)c1ccc(-c2c(-c3ncn[nH]3)sc(N3CCOCC3)c2C#N)cc1`, for which the “%Inh” value in assay [1] worked out at 0%; in [2], 14%; in assay [3], 9%; in [4] it was 0%; in [5], 12%; in assay [6] it was 10%. Besides, the “%Inh” value in [7] is listed as 11%; in [8], 9%; in assay [9], 5%; in assay [10], 0%; in assay [11] it was 20%; in assay [12], 55%. Further, the “%Inh” value was 17% in assay [13]; 0% in assay [14]; 13% in assay [15]; 0% in assay [16]; 0% in [17]; 0% in assay [18]. Also, the “%Inh” value in assay [19] is 29%; in assay [20] it was 5%.
As to `COc1ccc2nc(-c3cccc(C)n3)nc(Nc3ccncc3)c2c1` [GSK204919], the “%Inh” value in assay [1] was 0%; in [2], 3%; in assay [3] it was 8%; in [4] it was 26%; in assay [6] it was 10%; in assay [7], 9%. In addition, the “%Inh” value is on record as 0% in assay [8]; 0% in assay [9]; 0% in [10]; 9% in assay [11]; 0% in assay [12]; 15% in [13]. For the same molecule, the “%Inh” value in assay [14] is given as 16%; in [15], 0%; in assay [16] it was 0%; in assay [17], 0%; in assay [18], 0%; in [19], 0%. Besides, the “%Inh” value in assay [20] came to 14%.
Take `Cc1cc(N2Cc3ccccc3C2)nc(Nc2ccc(S(=O)(=O)N3CCOCC3)cc2)n1.Cl` [GSK1669917]: the “%Inh” value in assay [1] is listed as 0%; in assay [2], 30%; in assay [3] it was 0%; in assay [4] it was 12%; in assay [5], 0%; in assay [6], 0%. Besides, the “%Inh” value in [7] is reported as 0%; in assay [8], 0%; in [9], 2%; in [10], 0%; in [11], 0%; in assay [12], 0%. Besides, the “%Inh” value is 7% in assay [13]; 0% in [14]; 0% in assay [15]; 0% in assay [16]; 0% in assay [17]; 9% in assay [18]. Further, the “%Inh” value in assay [19] is reported as 0%; in assay [20] it was 8%.
As for `CC1=C(C(=O)Nc2cc3cn[nH]c3cc2F)C(c2ccc(C(F)(F)F)cc2)CC(=O)N1` (stereo not shown) [GSK429286], the “%Inh” value in [1] came out at 0%; in [2], 4%; in assay [3], 18%; in assay [4], 30%; in assay [5], 0%; in assay [6], 0%. The “%Inh” value is 12% in assay [7]; 0% in [8]; 10% in [9]; 0% in assay [10]; 0% in [11]; 0% in assay [12]. Further, the “%Inh” value came out at 15% in assay [13]; 3% in assay [14]; 0% in [15]; 0% in assay [16]; 0% in [17]; 0% in assay [18]. The “%Inh” value in [19] amounted to 13%; in [20] it was 14%.
